Measured values: PubChem BioAssay (NCI)
This is part of a sample that, as a whole, favours compounds with a hit. Of some 83,000 tested, about 20% had one in any assay.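 Single-concentration screen, 48 h exposure, 96-well plates. Endpoint: percent growth. Below 10 = active.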 Unmarked numbers belong to inactive results. The source made the active and inactive calls.

Experiments:
Experiment in all cases: NCI-60 one-dose screen, 48 h (100 = growth as untreated, 0 = no growth, -100 = all killed)
Conditions in all cases: 10 µM
RPMI-8226 leukemia = test system: RPMI-8226 leukemia
OVCAR-8 ovarian = test system: OVCAR-8 ovarian
OVCAR-5 ovarian = test system: OVCAR-5 ovarian
OVCAR-4 ovarian = test system: OVCAR-4 ovarian
SK-OV-3 ovarian = test system: SK-OV-3 ovarian
OVCAR-3 ovarian = test system: OVCAR-3 ovarian
HS 578T breast = test system: HS 578T breast
NCI/ADR-RES ovarian = test system: NCI/ADR-RES ovarian
T-47D breast = test system: T-47D breast
BT-549 breast = test system: BT-549 breast
MDA-MB-435 melanoma = test system: MDA-MB-435 melanoma
SW-620 colon = test system: SW-620 colon
MCF7 breast = test system: MCF7 breast
HCT-116 colon = test system: HCT-116 colon
HCC-2998 colon = test system: HCC-2998 colon
KM12 colon = test system: KM12 colon

| SMILES | growth (RPMI-8226 leukemia) | growth (OVCAR-8 ovarian) | growth (OVCAR-5 ovarian) | growth (OVCAR-4 ovarian) | growth (SK-OV-3 ovarian) | growth (OVCAR-3 ovarian) | growth (HS 578T breast) | growth (NCI/ADR-RES ovarian) | growth (T-47D breast) | growth (BT-549 breast) | growth (MDA-MB-435 melanoma) | growth (SW-620 colon) | growth (MCF7 breast) | growth (HCT-116 colon) | growth (HCC-2998 colon) | growth (KM12 colon) |
| --- | --- | --- | --- | --- | --- | --- | --- | --- | --- | --- | --- | --- | --- | --- | --- | --- |
| O=C(Nc1cccc(-n2cc(-c3ccncc3)c(-c3ccc(O)c(Cl)c3)n2)c1)c1ccc(Cl)c(Cl)c1 | 18.1% | 35.7% | 109% | 67% | 80.9% | 81.7% | 53.8% | 49.6% | 36% | 68.5% | 47.2% | 28.2% | 35.5% | 44.4% | 54.3% | 43.9% |
| CCN(CC)CCC(CNc1c(C)cnc2cc(Cl)ccc12)c1ccc(Cl)c(Cl)c1 (configuration not stated) | 24.5% | 65.7% | 58.3% | 63.6% | 84.1% | 77% | 72.3% | 63.7% | 65.4% | 75.1% |  | 46.2% | 27.4% | 21.7% | -18.2% (active) | 71.3% |
| Nc1nc(N)c2c(ccc3nccc32)[nH]1 | 43.2% | 26.2% | 65.2% | 66.1% | 58.8% | 75.5% | 89.5% | 53.1% | 73% | 21% | 34.8% | 29.4% | 54% | 15.1% | 54.4% | 62.4% |
| CCN1Cc2c(/C=C/c3ccccc3)nc3ccc(OC)cc3c2N(c2cccc(Cl)c2)C1 | -1.25% (active) | 89.4% | 95.4% | 67.5% | 77.3% | 74.7% | 105% | 77.4% | 55.1% | 95.2% | 76.1% | 67.4% | 78.5% | 45.8% | 86% | 94.2% |
| COc1ccc(-c2cc(/C=C/C(=O)c3cc(OC)c(OC)c(OC)c3)[nH]n2)cc1OC | -39.1% (active) | -17.1% (active) | 17.5% | -51.6% (active) | 39.3% | -17.5% (active) | 71% | 12.3% | -14% (active) | 24% | 4.69% (active) | -65.6% (active) | -9.93% (active) | -46.5% (active) | -75.7% (active) | -61.6% (active) |
| Nc1ccn(C2CC(O)C(CO)O2)c(=O)n1 (configuration not stated) | 112% | 106% | 92.4% | 114% | 105% | 123% | 111% | 102% | 103% |  | 107% | 113% | 103% | 109% | 2.98% (active) | 110% |
| O=C(Nc1ccccc1)Nc1cccc(-n2cc(-c3ccncc3)c(-c3ccc(O)c(Cl)c3)n2)c1 | 9.53% (active) | 42.7% | 91.1% | 72.8% | 58.6% | 73.8% | 40% | 83.2% | 44.6% | 67.1% | 52.4% | 50.8% | 32.5% | 41.2% | 44.2% | 32.6% |
| O=C(Nc1cccc(-n2cc(-c3ccncc3)c(-c3ccc(O)c(Cl)c3)n2)c1)Nc1ccc(Cl)c(Cl)c1 | -30.8% (active) | -24.9% (active) | 31.4% | 13.8% | 19% | -16.5% (active) | -0.243% (active) | 17.9% | -3.41% (active) | 1.9% (active) | -16.7% (active) | 6.85% (active) | -0.812% (active) | 1.72% (active) | 20.5% | 0.41% (active) |
| CCCCCCCCCCCCCC[n+]1ccc(C(N)=O)cc1 | -41.2% (active) | 1.18% (active) | -4.86% (active) | 32.4% | 34.3% | -27.1% (active) | -14.5% (active) | 96.1% | 46.9% | -50.9% (active) | 8.53% (active) | 7.11% (active) | 22.8% | 6.07% (active) | 6.43% (active) | -87.2% (active) |
